Source: PubChem BioAssay (EPA / NIEHS)
Records with an inconclusive call do not appear. The source made the active and inactive calls. Rule for the calls, unless noted: active = hit-call score of the fitted dose curve at least 0.9, where 1 is the maximum; inactive = score below 0.9.

Key:
[1] = TOX21_p53_BLA_p2_viability: Viability Assessment in the Tox21 HCT-116 p53 Agonism Beta-lactamase Assay, Phase 2 (AID 2283591; active = hit-call score of the fitted dose curve at least 0.9, where 1 is the maximum;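 note: compound exposure lasted 16 h at 37 °C; actives lower the ATP signal meaning cytotoxicity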)
In short: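 Cytotoxicity readout: CellTiter-Glo ATP luminescence, 30 min at room temperature, after the beta-lactamase read. Cells were HCT116 exposed 16 h at 37C to compounds pin-transferred at 217-fold dilution from DMSO stocks.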

[2] = biological target: Cellular tumor antigen p53 (Homo sapiens) (UniProt P04637); assay: TOX21_p53_BLA_p2_ratio: Tox21 HCT-116 p53 Agonism Beta-lactamase Assay, Ratio, Phase 2 (AID 2283592; active = hit-call score of the fitted dose curve at least 0.9, where 1 is the maximum)
Sequence of Cellular tumor antigen p53 (Homo sapiens) (P04637 whole entry, looked up): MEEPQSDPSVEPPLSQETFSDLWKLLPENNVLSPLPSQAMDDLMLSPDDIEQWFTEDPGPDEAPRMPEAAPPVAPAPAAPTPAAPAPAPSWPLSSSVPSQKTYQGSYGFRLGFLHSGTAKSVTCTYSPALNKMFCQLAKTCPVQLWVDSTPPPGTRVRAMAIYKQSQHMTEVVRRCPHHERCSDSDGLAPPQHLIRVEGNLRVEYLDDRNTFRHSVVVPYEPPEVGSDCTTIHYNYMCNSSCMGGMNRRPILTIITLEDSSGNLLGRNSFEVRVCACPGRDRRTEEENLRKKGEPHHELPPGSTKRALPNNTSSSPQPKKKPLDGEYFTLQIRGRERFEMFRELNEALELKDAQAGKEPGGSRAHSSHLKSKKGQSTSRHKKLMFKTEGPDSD
In short: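 Cleaved-to-uncleaved substrate ratio (460 vs 530 nm) measured in HCT116 cells with an inducible beta-lactamase reporter linked to p53 activity. Compounds incubated 16 h at 37C before 2 h room-temperature CCF4-AM loading.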

[3] = TOX21_p53_BLA_p3_viability: Viability Assessment in the Tox21 HCT-116 p53 Agonism Beta-lactamase Assay, Phase 3 (AID 2283593; active = hit-call score of the fitted dose curve at least 0.9, where 1 is the maximum;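 note: cells exposed to compound for 16 h before reading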)
In short: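 Cellular ATP was quantified by CellTiter-Glo luminescence, read after 30 min at room temperature. Beforehand, HCT116 cells (4000/well) received compound 5 h post-seeding, 217-fold diluted from DMSO, then incubated 16 h at 37C.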

[4] = TOX21_p53_BLA_p4_viability: Viability Assessment in the Tox21 HCT-116 p53 Agonism Beta-lactamase Assay, Phase 4 (AID 2283597; active = hit-call score of the fitted dose curve at least 0.9, where 1 is the maximum;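 note: hits lower the luminescence signal meaning cytotoxicity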)
In short: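 Viability is taken as cellular ATP: after 16 h compound exposure of HCT116 cells and a 2 h room-temperature CCF4-AM substrate step, CellTiter-Glo reagent is added and luminescence is measured 30 min later.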

[5] = TOX21_p53_BLA_p5_viability: Viability Assessment in the Tox21 HCT-116 p53 Agonism Beta-lactamase Assay, Phase 5 (AID 2283600; active = hit-call score of the fitted dose curve at least 0.9, where 1 is the maximum)
In short: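 Viability is taken from cellular ATP content, measured by luciferase luminescence in the same wells after the beta-lactamase ratio read. Cells are seeded at 4000 per well and exposed to DMSO-dissolved compounds, diluted 217-fold, for 16 h.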

[6] = biological target: Cellular tumor antigen p53 (Homo sapiens) (UniProt P04637); assay: TOX21_p53_BLA_p4_ratio: Tox21 HCT-116 p53 Agonism Beta-lactamase Assay, Ratio, Phase 4 (AID 2283601; active = hit-call score of the fitted dose curve at least 0.9, where 1 is the maximum)
In short: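 Signal is the blue/green (460nm/530nm) ratio of cleaved versus uncleaved CCF4-AM substrate, read after 2 h substrate loading. Cells were HCT116 carrying the p53-responsive beta-lactamase reporter, dosed 16 h at 37C, 5% CO2; CellTiter-Glo measured in parallel.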

[7] = CCTE_Shafer_MEA_dev_firing_rate_mean: CCTE's Neural Network Formation Assay for Mean Firing Rate, Shafer Lab (AID 2284031)
In short: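 Extracellular spike frequency, AUC over DIV 5–12 recordings, in rat cortical neuron MEA cultures dosed from plating; loss direction vs DMSO.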

[8] = CCTE_Shafer_MEA_dev_per_burst_spike_percent: CCTE's Neural Network Formation Assay for Percent of Spikes in a Burst, Shafer Lab (AID 2284032)
In short: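 Value is trapezoidal AUC over recordings on days 5, 7, 9 and 12 of the well-mean fraction of spikes falling in single-electrode bursts; rat cortical cultures exposed continuously from plating, treatment renewed DIV 5 and 9, fitted downward against DMSO.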

[9] = CCTE_Shafer_MEA_dev_active_electrodes_number: CCTE's Neural Network Formation Assay for Number of Active Electrodes, Shafer Lab (AID 2284040; active = hit-call score of the fitted dose curve at least 0.9, where 1 is the maximum)
In short: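 Developing rat cortical networks on MEAs, exposed DIV 0–12. Value is the AUC of active-electrode counts (≥5 spikes/min) from days 5, 7, 9, 12, relative to DMSO.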

[10] = CCTE_Shafer_MEA_dev_burst_rate: CCTE's Neural Network Formation Assay for Burst Rate, Shafer Lab (AID 2284042)
In short: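 Primary rat cortical neurons on PEI-coated 48-well MEA plates (laminin added with cells at plating) (16 electrodes/well), exposed from plating to day 12, dosing renewed at DIV 5 and 9. Burst rate averaged over active electrodes, recorded DIV 5, 7, 9, 12, summarized as AUC; loss versus DMSO.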

[11] = CCTE_Shafer_MEA_dev_bursting_electrodes_number: CCTE's Neural Network Formation Assay for Number of Bursting Electrodes, Shafer Lab (AID 2284043; active = hit-call score of the fitted dose curve at least 0.9, where 1 is the maximum)
In short: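 Number of electrodes reaching ≥1 burst every 2 min was recorded at DIV 5, 7, 9 and 12 and collapsed as trapezoidal area under the curve. Cultures were rat cortical neurons on MEA plates, dosed continuously from plating with medium and treatment refreshed on DIV 5 and 9.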

[12] = CCTE_Shafer_MEA_dev_per_burst_interspike_interval: CCTE's Neural Network Formation Assay for Burst Interspike Interval, Shafer Lab (AID 2284044)
In short: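 Developmental network-formation MEA in primary rat cortical cultures with exposure spanning days 0–12. Within-burst ISI is averaged per well and integrated across recording days by area under the curve, with DMSO as negative control baseline.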

[13] = CCTE_Shafer_MEA_dev_burst_duration_mean: CCTE's Neural Network Formation Assay for Mean Burst Duration, Shafer Lab (AID 2284045)
In short: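 Mean single-electrode burst duration (first to last spike), averaged over bursting electrodes per well, then integrated as area-under-curve across recordings at days 5, 7, 9 and 12. Rat cortical cultures on MEAs, compound present from plating, refreshed at feeds.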

[14] = CCTE_Shafer_MEA_dev_interburst_interval_mean: CCTE's Neural Network Formation Assay for Mean Interburst Interval, Shafer Lab (AID 2284046);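 note: well-mean interburst interval of bursting electrodes as AUC over four recording days; curve fitted for decrease in interburst interval relative to DMSO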
In short: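 Recordings on days 5, 7, 9 and 12 give well-mean interburst interval across actively bursting electrodes, summarized as area under the curve. Cultures: rat cortical neurons, continuous exposure from day 0, compound renewed at feeds; decrease analyzed versus DMSO.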

[15] = CCTE_Shafer_MEA_dev_inter_network_spike_interval_mean: CCTE's Neural Network Formation Assay for Mean Inter-network Spike Interval, Shafer Lab (AID 2284047)
In short: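 Primary rat cortical neurons on 16-electrode MEA wells, exposed from plating day 0 through DIV 12, compound renewed at DIV 5 and 9 media changes. Mean interval between network-spike peaks recorded DIV 5, 7, 9, 12; collapsed as trapezoidal AUC, fitted downward versus DMSO.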

[16] = CCTE_Shafer_MEA_dev_network_spike_number: CCTE's Neural Network Formation Assay for Number of Network Spikes, Shafer Lab (AID 2284048);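 note: synchronized bursts across electrodes counted on days 5 7 9 12 and integrated as AUC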
In short: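 Number of network spikes (coordinated firing across electrodes) recorded on days 5, 7, 9 and 12 and summarised as area under the curve. Rat cortical cultures on MEA, continuous compound exposure with full medium/treatment exchange at DIV 5 and 9.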

[17] = CCTE_Shafer_MEA_dev_network_spike_peak: CCTE's Neural Network Formation Assay for Mean Number of Electrodes in Network Spike, Shafer Lab (AID 2284049)
In short: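 Rat cortical primary culture, 1.5 x 10^5 cells/well, 48-well MEA (16 electrodes/well). Dosing day 0 through DIV 12, full media/compound exchange DIV 5, 9. AxIS adaptive spike detection; AUC over days 5/7/9/12; loss-of-signal vs DMSO.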

[18] = CCTE_Shafer_MEA_dev_spike_duration_mean: CCTE's Neural Network Formation Assay for Mean Spike Duration, Shafer Lab (AID 2284051);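 note: mean network spike duration pooled as area under curve over DIV 5 to 12 recordings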
In short: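 Primary rat cortical neurons on 16-electrode MEA wells (PEI-coated, laminin in plating drop), exposed from plating through DIV 12 with compound renewed at DIV 5 and 9. Mean network-spike duration recorded DIV 5, 7, 9, 12; trapezoidal AUC across days, DMSO baseline.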

[19] = CCTE_Shafer_MEA_dev_network_spike_duration_std: CCTE's Neural Network Formation Assay for Standard Deviation of Network Spike Duration, Shafer Lab (AID 2284052);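 note: hits are decreases in network spike duration SD versus DMSO vehicle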
In short: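 Primary rat cortical neurons on PEI-coated 16-electrode MEA wells, exposed from plating day 0 through day 12 with compound renewed at DIV 5 and 9. Network spike duration SD recorded on days 5, 7, 9, 12, collapsed as trapezoidal AUC; loss-of-signal fit versus DMSO.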

[20] = CCTE_Shafer_MEA_dev_per_network_spike_spike_number_mean: CCTE's Neural Network Formation Assay for Mean Number of Spikes in a Network Spike, Shafer Lab (AID 2284053)
In short: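 Primary rat cortical neurons on 48-well, 16-electrode MEA plates were exposed from plating to DIV 12, with dosing renewed on DIV 5 and 9. Spikes per network spike (0.05 s peak window) were recorded on DIV 5, 7, 9 and 12 and collapsed as trapezoidal AUC versus DMSO.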

[21] = CCTE_Shafer_MEA_dev_per_network_spike_spike_percent: CCTE's Neural Network Formation Assay for Percent of Spikes in a Network Spike, Shafer Lab (AID 2284054)
In short: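 Metric: fraction of spikes falling in a 0.05 s window at network-spike peaks. Recordings were made on days 5, 7, 9 and 12 and collapsed by trapezoidal AUC. Cultures were rat cortical neurons on MEA plates, dosed continuously from plating, re-dosed at media changes.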

[22] = UKN5_HCS_SBAD2_cell_viability: Viability Assessment in the University of Konstanz (UKN) Leist Lab Neurite Outgrowth Assay in human iPSC-derived immature Dorsal Root Ganglia Neurons (UKN5) (AID 2284056)
In short: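 iPSC-derived immature peripheral neurons (SBAD2) seeded on Matrigel with CHIR99021, SU5402 and DAPT, dosed 1 h later for 24 h. Viability from Hoechst H-33342 and calcein-AM live staining, high-content imaging; bidirectional fit versus DMSO.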

[23] = CCTE_Shafer_MEA_dev_LDH: CCTE's Lactate Dehydrogenase Assay for Cytotoxicity in the Neural Network Formation Assay, Shafer Lab (AID 2284068; active = hit-call score of the fitted dose curve at least 0.9, where 1 is the maximum;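 note: exposure for twelve days from plating with re-dosing on DIV 5 and 9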)
In short: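 Primary rat cortical neurons were plated on PEI/laminin MEA plates and exposed from day 0 for twelve days, with compound renewed at DIV 5 and 9. Cytotoxicity was determined by spectrophotometric LDH assay relative to DMSO.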

[24] = UKN5_HCS_SBAD2_neurite_outgrowth: University of Konstanz (UKN) Leist Lab Neurite Outgrowth Assay in human iPSC-derived immature Dorsal Root Ganglia Neurons (UKN5) (AID 2284070); settings: actives raise or lower the signal
In short: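 Neurite outgrowth is quantified as calcein-AM-labelled neurite area in human iPSC-derived peripheral neurons treated for 24 h, starting 1 h after plating in medium with CHIR99021 (1.5 uM), SU5402 (5 uM) and DAPT (5 uM).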

[25] = CCTE_Shafer_MEA_dev_mutual_information_norm: CCTE's Neural Network Formation Assay for Mutual Information Normalization, Shafer Lab (AID 2284091)
In short: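 Shared information across electrodes, tracked on days 5, 7, 9 and 12 of network development and collapsed as trapezoidal area under the curve. Rat cortical cultures were treated continuously from plating, with treatment renewed at feeds on DIV 5 and 9; DMSO baseline, negative-direction fit.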

[26] = CCTE_Shafer_MEA_dev_correlation_coefficient_mean: CCTE's Neural Network Formation Assay for Mean Correlation Coefficient, Shafer Lab (AID 2284093)
In short: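 Spontaneous activity recorded on days 5, 7, 9 and 12 post-plating; pairwise spike correlations are averaged across active electrodes and collapsed to an area-under-curve. Rat cortical cultures are dosed from plating through 12 days, with compound renewed at media changes.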

[27] = UKN2_HCS_IMR90_neural_migration: University of Konstanz (UKN) Leist Lab Neural Crest Cell Migration Assay in human induced IMR90 Pluripotent Stem Cells (UKN2) (AID 2284204); settings: actives raise or lower the signal
In short: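 High-content imaging of calcein-AM and Hoechst stained cells quantifies migration into a stopper-defined gap after 24 h compound exposure. Neural crest cells from IMR90 iPSC migrated 24 h in EGF/FGF N2-S medium before dosing; DMSO baseline.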

[28] = UKN4_HCS_LUHMES_neurite_outgrowth: University of Konstanz (UKN) Leist Lab Neurite Outgrowth Assay in human LUHMES cells (UKN4) (AID 2284206); settings: actives raise or lower the signal
In short: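 Neurite area in dopaminergic-model LUHMES neurons is measured by high-content imaging of calcein-AM after 24 h treatment starting shortly after day-2 replating; Hoechst staining tracks viability.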

[29] = CCTE_Mundy_HCI_Cortical_NOG_NeuriteLength: CCTE's Neurite Outgrowth Assay in rat cortical cells for Neurite Length, Mundy Lab (AID 2284213)
In short: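 First, rat primary cortical cells were plated and, 2 h later, given test chemical as a 1/10 dilution. Finally, βIII-tubulin immunostaining enabled automated imaging of neurite length.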

[30] = CCTE_Mundy_HCI_Cortical_Synap_Neur_Matur_NeuriteLength: CCTE's Synaptogenesis and Neurite Maturation Assay in rat cortical cells for Neurite Length, Mundy Lab (AID 2284214)
In short: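 DMSO-normalised neurite length, from high-content imaging of anti-MAP2-stained rat cortical cells fixed at DIV 12. Glia were suppressed with AraC (DIV 5) before chemical exposure from DIV 7.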

[31] = CCTE_Mundy_HCI_Cortical_Synap_Neur_Matur_NeuriteSpotCountPerNeuron: CCTE's Synaptogenesis and Neurite Maturation Assay in rat cortical cells for Neurite Spot Count per Neuron Count, Mundy Lab (AID 2284215)
In short: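 Synapse density is scored as synaptophysin spots along neurites per neuron in fixed rat cortical neurons, measured at DIV 12 after chemical dosing at DIV 7. DMSO is the negative control and activity baseline.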

[32] = CCTE_Mundy_HCI_Cortical_Synap_Neur_Matur_SynapseCount: CCTE's Synaptogenesis and Neurite Maturation Assay in rat cortical cells for Synapse Count, Mundy Lab (AID 2284218)
In short: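 Endpoint: synapses/neuron by HCI (synaptophysin puncta on MAP2-labelled neurites, Hoechst nuclei). Rat primary cortical cells, AraC DIV 5, dosed DIV 7, fixed DIV 12; DMSO negative control.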

[33] = UKN4_HCS_LUHMES_cell_viability: Viability Assessment in the University of Konstanz (UKN) Leist Lab Neurite Outgrowth Assay in human LUHMES cells (UKN4) (AID 2284232)
In short: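 Measured in replated, 2-day-differentiated LUHMES cells treated 24 h; stained 30 min with H-33342 and calcein-AM before high-content imaging.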

[34] = UKN2_HCS_IMR90_cell_viability: Viability Assessment in the University of Konstanz (UKN) Leist Lab Neural Crest Cell Migration Assay in human induced IMR90 Pluripotent Stem Cells (UKN2) (AID 2284233);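 note: cells exposed to compound for 24 h after a 24 h migration phase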
In short: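 After calcein-AM/Hoechst staining, viability is quantified by high-content fluorescence imaging, relative to DMSO, in iPSC (IMR90)-derived neural crest cells. Exposure lasts 24 h, starting after a 24 h migration period on PLO/laminin/fibronectin coating.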

[35] = CCTE_Mundy_HCI_hNP1_Casp3_7: CCTE's Caspase-Glo 3/7 Assay in human neuroprogenitor cells for Apoptosis, Mundy Lab (AID 2284240)
In short: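 Apoptosis is scored by activated caspase-3/7 luminescence in WA09-derived neural progenitor cells, measured 26.5 h after chemical dosing. Values represent gain of signal relative to DMSO vehicle.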

Measured: outcome

COC(=O)[C@H]1[C@@H](OC(=O)c2ccccc2)C[C@@H]2CC[C@H]1N2C
inactive: [1] | [2] | [3] | [4] | [5] | [6] | [7] | [8] | [9] | [10] | [11] | [12] | [13] | [14] | [15] | [16] | [17] | [18] | [19] | [20] | [21] | [22] | [23] | [24] | [25] | [26] | [27] | [28] | [29] | [30] | [31] | [32] | [33] | [34] | [35]
